Here are results for 14 molecules from PubChem BioAssay (NCATS).

Where “and” joins values, the source holds several entries; their conditions need not be identical. Identical values can stand only once. Results filed as inconclusive are left out. A structure can be active in one record and inactive in another. Calls of active or inactive are those of the source. Calls follow the shape of the dose curve; as a rule, active = well fitted curve in the direction sought with a large enough effect; inconclusive = small, poorly fitted or top-dose-only effect, or another doubt; inactive = no such curve, though single readings can be large; an effect the other way counts as inactive or inconclusive.

The nature of assay [1]: Viability qHTS for spleen associated tyrosine kinase inhibitor (SYKi) naive MV4-11 cells (AID 1963823). Also: nearly all actives have a fitted effect of over 40% in size. The gist of the method:
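Seeding of 500 SYKi-naive MV4-11 cells per well onto pre-dispensed compounds preceded a 72 hr incubation at 37 C. Luminescent CellTiter-Glo signal, read after 10 min at room temperature, reflected viable cells.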

Assay [2] is described as follows: Viability qHTS for spleen associated tyrosine kinase inhibitor (SYKi) drug resistant MV4-11 cells (AID 1963824). Also: nearly all actives have a fitted effect of over 35% in size. The gist of the method:
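CellTiter-Glo luminescence, read 10 min after reagent addition, reports viability after a 72 hr compound exposure. Cells are an MV4-11 line made resistant to SYK inhibition, seeded at 500 per well onto compound-containing plates.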
On the technique in general: Quantitative high-throughput screening tests each substance at several concentrations.

Assay [3] in a line: Quantitative highthroughput screen to assess conditional lethalithy of NOMO1 cells grown in RPMI1640 with untreated serum (RPMI+s) (AID 1963876). Also: nearly all actives have a fitted effect of over 35% in size.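 As to Viability: 100% = DMSO wells and 0% = empty wells without cells.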 The gist of the method: (§1)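 Each medium arm—HPLM with 10% dialyzed FBS, or RPMI1640 with 5 mM glucose and 10% untreated or dialyzed FBS—was screened against an 11-point, 3-fold compound titration for 48 h at 37 °C, with CellTiter-Glo luminescence as endpoint.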

A short description of assay [4]: Quantitative highthroughput screen to assess conditional lethalithy of NOMO1 cells grown in Human Plasma-Like Medium with dialyzed fetal bovine serum (HPLM+ds) (AID 1963878). Also: nearly all actives have a fitted effect of over 35% in size.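 As to Viability: 100% = DMSO wells and 0% = empty wells on each plate.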 The gist of the method:
as §1

Assay [5] is described as follows: Quantitative highthroughput screen to assess conditional lethalithy of P12 Ichikawa cells grown in Human Plasma-Like Medium with dialyzed fetal bovine serum (HPLM+ds) (AID 1963879). Also: nearly all actives have a fitted effect of over 35% in size. As to Viability: series mostly up to about 46 µM. Particulars: Potency: viability. In a few lines:
as §1

A short description of assay [6]: Quantitative highthroughput screen to assess conditional lethalithy of P12 Ichikawa cells grown in RPMI1640 with dialyzed fetal bovine serum (RPMI+ds) (AID 1963880). Also: nearly all actives have a fitted effect of over 35% in size.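 As to Viability: 100% = DMSO wells and 0% = empty wells on each plate.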 Particulars: Potency: P12-Ichikawa viability. In a few lines:
as §1

A short description of assay [7]: Cellular viability qHTS for adrenocortical cancer (ACC) cell line NCI-H295R (AID 1963990). Also: nearly all actives have a fitted effect of over 60% in size. In a few lines: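 Adrenocortical carcinoma cells, suspended at 300 000 cells/mL in serum-free DMEM plus ITS, rested overnight before pin transfer of compound. After two days' incubation, ATP-dependent luminescence was recorded and curve-fitted.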
Assay [8] is described as follows: Quantitative highthroughput screen to assess conditional lethalithy of SEM cells grown in RPMI1640 with dialyzed fetal bovine serum (RPMI+ds) (AID 1963884). Also: nearly all actives have a fitted effect of over 35% in size.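 As to Viability: series mostly up to about 46 µM; 100% = DMSO control wells and 0% = empty wells without cells.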 The gist of the method:
as §1

The nature of assay [9]: Cellular viability qHTS for adrenocortical cancer (ACC) cell line SW-13 (AID 1963989). Also: nearly all actives have a fitted effect of over 65% in size.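 As to activity (max response): cells grown in serum-free medium with ITS supplement; % is scaled to controls: 0 for no effect and ±100 for the full control effect.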 The following applies: SW-13 ACC cells viability, CellTiter-Glo, 48 h; activity (max response): stronger effect = lower value. In a few lines:
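IC50 and maximal-response values come from four-parameter logistic fits of titration data. SW-13 cells in serum-free medium received compounds (up to 46 uM final) for 48 h before CellTiter-Glo luminescence.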

Assay [10] is described as follows: Quantitative highthroughput screen to assess conditional lethalithy of P12 Ichikawa cells grown in RPMI1640 with untreated serum (RPMI+s) (AID 1963881). Also: nearly all actives have a fitted effect of over 35% in size.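 As to Viability: series mostly up to about 46 µM; 100% = DMSO wells and 0% = empty wells without cells.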 Particulars: Potency: viability. In a few lines:
as §1

Assay [11] in a line: Quantitative highthroughput screen to assess conditional lethalithy of SEM cells grown in RPMI1640 with unreated serum (RPMI+s) (AID 1963883). Also: nearly all actives have a fitted effect of over 35% in size.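 As to Viability: 100% = DMSO wells and 0% = empty wells without cells.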 In a few lines: as §1
Assay [12] in a line: Quantitative highthroughput screen to assess conditional lethalithy of SEM cells grown in Human Plasma-Like Medium with dialyzed fetal bovine serum (HPLM+ds) (AID 1963882). Also: nearly all actives have a fitted effect of over 35% in size. As to Viability: series mostly up to about 46 µM. The gist of the method:
as §1
Potency is read from the fitted curve at half-maximal effect.

Regarding `NC(CO)(CO)CCc1ccc(Sc2cccc(OCc3ccccc3)c2)cc1Cl`, the Potency in [1] is 7.42 µM (active); in [2] it was 3.72 µM (active); in assay [3], 13.2 µM (active); in assay [4], 7.43 µM (active); in assay [5], 7.43 µM (active); in assay [6], 14.8 µM (active). Moreover, the Potency in assay [7] is 3.98 µM (active).
For the molecule `CNC(=O)c1cc(Oc2ccc(NC(=O)Nc3cc(C(C)(C)C)nn3-c3ccc4ncccc4c3)c(F)c2)ccn1`, the Potency in assay [1] is 0.0366 µM (active); in assay [2], 73.1 nM (active) and 52.5 nM (active); in assay [8], 0.469 µM (active); in assay [9] it was 28.2 µM (active). The Potency entry in [3], in [4], in assay [5] and in assay [6] was “inactive” in each case.
For `CC1(CN2CCC(n3c(=O)[nH]c4ccccc43)CC2)OCc2ccccc2-n2cccc21` (stereo not drawn), the Potency is 16.6 µM (active) in assay [1]; 21.1 µM (active) and 10.3 µM (active) and 14.8 µM (active) in assay [2]; 20.6 µM (active) and 25.1 µM (active) in [9]; 23.1 µM (active) in assay [7]. The Potency entry in [3], in assay [4], in assay [5], in assay [6], in [10] and in assay [11] was “inactive” each time. In addition, the Potency result in [8] is “inactive”.
For `CCc1c2c(nc3ccc(OC(=O)N4CCC(N5CCCCC5)CC4)cc13)-c1cc3c(c(=O)n1C2)COC(=O)[C@]3(O)CC`, the Potency in assay [1] is 2.99 µM (active) and 263 nM (active); in assay [2], 2.66 µM (active) and 296 nM (active); in [3], 2.96 µM (active); in assay [5], 1.18 µM (active); in assay [6] it was 1.18 µM (active); in assay [10], 0.833 µM (active). For the same molecule, the Potency was 2.35 µM (active) in [12]; 1.87 µM (active) in assay [11]; 1.48 µM (active) in assay [8]; 3.66 µM (active) and 3.55 µM (active) in [9].
Consider `O=C(O)Cc1cccc(OCCCN(Cc2cccc(C(F)(F)F)c2Cl)CC(c2ccccc2)c2ccccc2)c1`, for which the Potency in [1] was 20.9 µM (active); in assay [2], 16.6 µM (active); in [7], 22.4 µM (active). For the same molecule, the Potency result in [3], in assay [4], in [5], in assay [6], in assay [10] and in assay [11] was “inactive” in each case. In [8], the Potency result was “inactive”.
`Cc1noc(NS(=O)(=O)c2ccc(N)cc2)c1C`: the Potency entry in [1], in [2], in [3], in [4], in assay [6] and in assay [10] was “inactive” each time. The Potency entry in [12], in [11] and in assay [8] was “inactive” throughout. Also, the activity (max response) in assay [9] was -8.37% (inactive).
On to `COc1cc2ncn(-c3cc(OCc4ccccc4C(F)(F)F)c(C(N)=O)s3)c2cc1OC`, for which the Potency in assay [1] was 355 nM (active) and 662 nM (active); in assay [2], 282 nM (active) and 263 nM (active); in assay [3], 2.64 µM (active); in assay [5], 1.32 µM (active); in assay [6], 2.35 µM (active); in assay [10], 2.09 µM (active). Besides, in [11], the Potency is 2.09 µM (active).
With `NC(=O)[C@@H](CCC(F)(F)F)N(Cc1ccc(-c2ncon2)cc1F)S(=O)(=O)c1ccc(Cl)cc1`, the Potency in assay [1] was 20.9 µM (active); in assay [2] it was 18.6 µM (active); in [4] it was 20.9 µM (active); in assay [12] it was 23.5 µM (active); in assay [11], 16.6 µM (active); in assay [8], 18.7 µM (active). In addition, in assay [9], the Potency was 28.2 µM (active). Further, in assay [3], the Potency result was “inactive”.
Turning to `COc1cc(N2CCC(N(C)C)CC2)ccc1Nc1ncc(Cl)c(Nc2ccccc2P(C)(C)=O)n1`, the Potency is 0.0661 µM (active) in assay [1]; 116 nM (active) and 148 nM (active) in assay [2]; 2.63 µM (active) in assay [3]; 1.05 µM (active) in assay [4]; 0.933 µM (active) in [5]; 2.09 µM (active) in assay [10]. The Potency in assay [12] was 0.467 µM (active); in [8], 0.524 µM (active); in assay [9], 2 µM (active); in assay [7] it was 8.91 µM (active).
Take `Cc1ccc(C(=O)c2cc(O)c(O)c([N+](=O)[O-])c2)cc1`: the Potency in assay [1] was 20.9 µM (active); in assay [2], 23.5 µM (active); in assay [7], 23.1 µM (active) and 31.6 µM (active). Also, the Potency entry in [3], in assay [4], in assay [5], in assay [10], in [12] and in assay [11] was “inactive” each time.
For `C[C@@]1(c2cc(-c3cncnc3)c(F)cc2F)CCSC(N)=N1`, the Potency entry in [1] and in assay [7] was “inactive” in each case. The Potency in [2] is 23.5 µM (active); in assay [3], 1.66 µM (active); in assay [4] it was 3.72 µM (active); in assay [5], 10.5 µM (active); in assay [6], 16.6 µM (active); in assay [10], 11.8 µM (active). In addition, the figures for the Potency in [11] and in [8] were 7.43 µM (active) and 16.6 µM (active), respectively.
On to `CCC(C)(C)C(=O)O[C@H]1C[C@@H](C)C=C2C=C[C@H](C)[C@H](CC[C@@H]3C[C@@H](O)CC(=O)O3)[C@H]21`, for which the Potency in assay [1] is 8.41 µM (active) and 9.34 µM (active); in [2] it was 2.99 µM (active) and 3.72 µM (active); in [3], 20.9 µM (active); in assay [4] it was 18.7 µM (active); in [10], 14.8 µM (active); in [7], “inactive and 17.8 µM (active)”. Moreover, the activity (max response) in [9] was -9.24% (inactive) and -17.2% (inactive).
`Nc1ccc(C(=O)c2cc3c(ccc4ccccc43)[nH]2)cc1`: the Potency in assay [1] was 4.28 µM (active); in assay [2] it was 4.81 µM (active); in assay [3], 14.8 µM (active); in [5], 2.96 µM (active); in assay [6], 5.9 µM (active); in assay [10] it was 3.32 µM (active). In addition, the Potency in assay [12] was 2.96 µM (active); in assay [11] it was 3.72 µM (active); in assay [8], 2.96 µM (active); in assay [9], 2.24 µM (active); in assay [7], 2.51 µM (active).
On to `FC(F)(F)c1ccc(CNc2ccc(Cc3c[nH]c4ncc(Cl)cc34)cn2)cn1`, for which the Potency is 146 nM (active) and 417 nM (active) in assay [1]; 366 nM (active) and 833 nM (active) in [2]; 2.34 µM (active) in assay [3]; 0.295 µM (active) in assay [5]; 3.31 µM (active) in assay [6]; 3.71 µM (active) in assay [10]. Also, the figures for the Potency in assay [12], in [11] and in assay [8] were 1.86 µM (active), 0.132 µM (active) and 1.48 µM (active), respectively. For the same molecule, the Potency entry in [7] was “inactive”.
